The source of these data is ChEMBL document CHEMBL3988442, “University of Dundee, Small-Polar-MMV Screening Library” (2021).

The target of one assay is T1, Tyrosyl-tRNA synthetase, putative (Trypanosoma cruzi (strain CL Brener)) (UniProt Q4DSP6).
T1 sequence (whole entry): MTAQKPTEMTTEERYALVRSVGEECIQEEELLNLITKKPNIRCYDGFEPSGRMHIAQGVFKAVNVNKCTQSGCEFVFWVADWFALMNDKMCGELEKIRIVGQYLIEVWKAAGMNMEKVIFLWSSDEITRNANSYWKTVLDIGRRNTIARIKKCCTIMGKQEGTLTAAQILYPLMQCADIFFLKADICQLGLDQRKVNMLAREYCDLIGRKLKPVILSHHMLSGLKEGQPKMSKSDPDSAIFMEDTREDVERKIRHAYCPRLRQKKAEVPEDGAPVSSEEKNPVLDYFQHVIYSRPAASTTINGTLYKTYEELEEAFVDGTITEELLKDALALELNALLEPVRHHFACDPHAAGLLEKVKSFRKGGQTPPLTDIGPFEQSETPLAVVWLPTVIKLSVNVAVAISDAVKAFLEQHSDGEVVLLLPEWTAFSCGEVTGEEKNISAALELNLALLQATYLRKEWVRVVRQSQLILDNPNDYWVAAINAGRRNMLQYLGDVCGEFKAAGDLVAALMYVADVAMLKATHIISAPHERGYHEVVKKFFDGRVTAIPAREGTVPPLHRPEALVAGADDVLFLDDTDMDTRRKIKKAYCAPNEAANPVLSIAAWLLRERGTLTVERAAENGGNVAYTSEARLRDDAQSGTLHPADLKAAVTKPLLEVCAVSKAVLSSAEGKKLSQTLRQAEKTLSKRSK
In words: Trypanosoma cruzi tyrosyl tRNA synthetase (TcYRS) _High Tyrosine SOP. More on the design: scale not given: in the data most compounds retested in dose-response had high values. The following applies: 30 µM. Format: functional.
Consider `CCc1cnc(CN(C(C)=O)C2CCN(CCc3cnn(C)c3)C2)o1` (stereo not drawn), for which the Percent Effect was determined as 7.39%.
In the case of `CC(C)c1nnc2n1CC(CNCc1ccncc1)CC2` (stereo not drawn), the Percent Effect was found to be 3.16%.
On the same count and under the same terms, the same measure for `O=S(=O)(Cc1ccccc1F)NCCN1CCOCC1`: -1.64%; for `COc1cc(C(=O)N2CCC(c3n[nH]c(C4CC4)n3)CC2)ccc1C`: 1.04%.
In the case of `CC(C)(C)C(=O)NS(=O)(=O)c1ccc(C#N)cc1C(F)(F)F`, the Percent Effect is 1.48%.
As to `O=C(N1CCCO1)[C@@]12CCO[C@@H]1CCN(C1CCCCC1)C2`, the Percent Effect is -105%.
On the same count and under the same terms, the result for `O=C(c1ccccc1-n1cccn1)N1CCCN(c2cccnn2)CC1` reads 0.952%; that for `Cc1cc(C)n(CC2CCCN2C(=O)c2cnn(C)c2C2CC2)n1` (stereo not drawn), 2.97%.
For `CCC(C)(NCC(=O)Nc1nc(C)cs1)c1nc(C)cs1` (stereo not drawn), the Percent Effect came out at 7.53%.
On to `CCOc1nnc(CN2CCC(N(C)Cc3noc(C)n3)C2)s1` (stereo not drawn), for which the Percent Effect is 7.39%.
For `Cc1ccc(=O)n(CC2(O)CCN(Cc3cnc(C)nc3)CC2)n1`, the Percent Effect is -1.07%.
Still for that read-out and setting: the result for `O=C(Cn1c(=O)n(Cc2ccco2)c2ncccc21)Nc1ccccn1` reads 5.38%.
On the same count and under the same terms, the same measure for `COc1cccc(N2CCN(CC(O)c3cc(C)sc3C)CC2)c1` (stereo not drawn): 15.1%; for `CCOCC(=O)NC1(c2cccc(Br)c2)CC1`: -1.59%; for `CCc1noc(C(C)N(C)CC(=O)Nc2ccc(C)cc2)n1` (stereo not drawn): -1.07%.
Consider `CCn1cnnc1CNC(=O)c1cc(Cl)ccc1OC`, for which the Percent Effect turned out to be 9.38%.
For `CCc1nc(CNC(=O)Nc2ccc(C(=O)NC)cc2C)cs1`, the Percent Effect was 4.92%.
For `O=C(CCc1cccs1)N1CCC(Nc2cccnn2)CC1`, the Percent Effect stood at 9.36%.
Turning to `COCC(=O)N1CCCC1c1cc(Nc2nnc(C)s2)nc(C)n1` (stereo not drawn), the Percent Effect was determined as 4.25%.
Turning to `CCn1ccnc1CN1C[C@@H](CN2CCCC2)[C@@H](CO)C1`, the Percent Effect is 1.59%.
Turning to `COc1ccccc1CC(=O)NCc1c(C)nc2cc(=O)[nH]n2c1C`, the Percent Effect worked out at 4.41%.
For the compound `Cc1cc(-c2nnc(SCC(=O)O)n2C(C)c2ccccc2)nn1C` (stereo not drawn), the Percent Effect amounted to 9.47%.
In the case of `CCOCCOC(C)C(=O)NCc1cn2cc(Br)ccc2n1` (stereo not drawn), the Percent Effect turned out to be 5.32%.
As for `CCc1nc2n(n1)CC(NCc1nc(C)ccc1O)CC2` (stereo not drawn), the Percent Effect came out at 0%.
The same measure, in the same setting: the same measure for `COc1ccccc1CC(=O)NS(C)(=O)=O`: 4.85%; for `Cn1ccc(C(=O)NC2CCC23CCN(C(=O)c2ccncc2)CC3)c1` (stereo not drawn): 5.21%; for `O=C1N(c2ccc(F)cc2)Cc2nc(=O)n(Cc3cccc(Cl)c3)n21`: -5.29%.
In the case of `CNc1oc(-c2cc(S(=O)(=O)N3CCCCCC3)c(C)o2)nc1C#N`, the Percent Effect is 1.06%.
On to `COc1ccc(CN2CCCC3(CCN(c4ccsc4)C3=O)C2)cc1` (stereo not drawn), for which the Percent Effect worked out at 2.13%.
On the same count and under the same terms, the result for `CCCc1n[nH]c(C2CN(CCCOc3ccccc3)CCO2)n1` (stereo not drawn) reads 4.17%; that for `COCCNC(=O)c1sc(Nc2ccc(Cl)cn2)nc1C`, 6.35%.
Regarding `c1ccc(CCN2CCOC(Cn3cccn3)C2)nc1` (stereo not drawn), the Percent Effect came to 3.81%.
The same measure, in the same setting: the result for `CC1=Nc2c(c(=O)[nH]n2C(C)C)C(c2ccccc2)S1` (stereo not drawn) reads 22.2%; that for `CCCS(=O)(=O)N1CCO[C@H]2[C@H](OCc3ccccn3)CC[C@@H]21`, 10.9%.
Turning to `Cc1nn(C)c(C)c1C1CCCN1C(=O)CCNc1ncccn1` (stereo not drawn), the Percent Effect was found to be 3.45%.
The same measure, in the same setting: the same measure for `Cn1c(Cn2ccnc2)nnc1C1CCCN(C2CCCCC2)C1` (stereo not drawn): 5.82%; for `Cc1cc(N2CCN(C(=O)c3cc(Cl)c[nH]3)CC2)nc(N)n1`: 10.4%; for `CCNc1cc2c(nn1)CCN(C(=O)c1ccc(NC3CC3)nc1)C2`: 5.39%.
Turning to `Cc1cn2c(n1)CCC(NC(=O)CCn1ccnn1)C2` (stereo not drawn), the Percent Effect is 2.46%.

The target of another assay is T1, Tyrosyl-tRNA synthetase, putative (Trypanosoma cruzi (strain CL Brener)). In words: Trypanosoma cruzi tyrosyl tRNA synthetase (TcYRS) SOP. On the set-up: scale not given: direction of the effect not stated beside the values. Format: functional. As to conditions: 30 µM.
Consider `CCc1cnc(CN(C(C)=O)C2CCN(CCc3cnn(C)c3)C2)o1` (stereo not drawn), for which the Percent Effect turned out to be 18.5%.
The same measure, in the same setting: the same measure for `CC(C)c1nnc2n1CC(CNCc1ccncc1)CC2` (stereo not drawn): -2.56%; for `O=S(=O)(Cc1ccccc1F)NCCN1CCOCC1`: 6.17%.
For `COc1cc(C(=O)N2CCC(c3n[nH]c(C4CC4)n3)CC2)ccc1C`, the Percent Effect is -2.53%.
On the same count and under the same terms, the same measure for `CC(C)(C)C(=O)NS(=O)(=O)c1ccc(C#N)cc1C(F)(F)F`: 11.1%; for `O=C(N1CCCO1)[C@@]12CCO[C@@H]1CCN(C1CCCCC1)C2`: 15%.
On to `O=C(c1ccccc1-n1cccn1)N1CCCN(c2cccnn2)CC1`, for which the Percent Effect came out at 9.41%.
For the compound `Cc1cc(C)n(CC2CCCN2C(=O)c2cnn(C)c2C2CC2)n1` (stereo not drawn), the Percent Effect was 1.22%.
On the same count and under the same terms, the same measure for `CCC(C)(NCC(=O)Nc1nc(C)cs1)c1nc(C)cs1` (stereo not drawn): 13.6%; for `CCOc1nnc(CN2CCC(N(C)Cc3noc(C)n3)C2)s1` (stereo not drawn): 6.17%; for `Cc1ccc(=O)n(CC2(O)CCN(Cc3cnc(C)nc3)CC2)n1`: 3.9%.
For `O=C(Cn1c(=O)n(Cc2ccco2)c2ncccc21)Nc1ccccn1`, the Percent Effect stood at 1.3%.
For the compound `COc1cccc(N2CCN(CC(O)c3cc(C)sc3C)CC2)c1` (stereo not drawn), the Percent Effect was 22.1%.
For `CCOCC(=O)NC1(c2cccc(Br)c2)CC1`, the Percent Effect is -2.44%.
For the compound `CCc1noc(C(C)N(C)CC(=O)Nc2ccc(C)cc2)n1` (stereo not drawn), the Percent Effect was -2.5%.
The same measure, in the same setting: the same measure for `CCn1cnnc1CNC(=O)c1cc(Cl)ccc1OC`: 15.2%; for `CCc1nc(CNC(=O)Nc2ccc(C(=O)NC)cc2C)cs1`: 11.1%; for `O=C(CCc1cccs1)N1CCC(Nc2cccnn2)CC1`: 23.5%.
Take `COCC(=O)N1CCCC1c1cc(Nc2nnc(C)s2)nc(C)n1` (stereo not drawn): the Percent Effect was determined as 8.97%.
`CCn1ccnc1CN1C[C@@H](CN2CCCC2)[C@@H](CO)C1`: the Percent Effect worked out at 7.32%.
The same measure, in the same setting: the same measure for `COc1ccccc1CC(=O)NCc1c(C)nc2cc(=O)[nH]n2c1C`: 7.32%; for `Cc1cc(-c2nnc(SCC(=O)O)n2C(C)c2ccccc2)nn1C` (stereo not drawn): 12.8%; for `CCOCCOC(C)C(=O)NCc1cn2cc(Br)ccc2n1` (stereo not drawn): 10.4%.
As to `CCc1nc2n(n1)CC(NCc1nc(C)ccc1O)CC2` (stereo not drawn), the Percent Effect was found to be 10.4%.
Regarding `COc1ccccc1CC(=O)NS(C)(=O)=O`, the Percent Effect came to 14.6%.
As to `Cn1ccc(C(=O)NC2CCC23CCN(C(=O)c2ccncc2)CC3)c1` (stereo not drawn), the Percent Effect amounted to 13.6%.
`O=C1N(c2ccc(F)cc2)Cc2nc(=O)n(Cc3cccc(Cl)c3)n21`: the Percent Effect was -2.56%.
Still for that read-out and setting: the result for `CNc1oc(-c2cc(S(=O)(=O)N3CCCCCC3)c(C)o2)nc1C#N` reads 10.3%; that for `COc1ccc(CN2CCCC3(CCN(c4ccsc4)C3=O)C2)cc1` (stereo not drawn), 3.85%; that for `CCCc1n[nH]c(C2CN(CCCOc3ccccc3)CCO2)n1` (stereo not drawn), 7.59%.
Regarding `COCCNC(=O)c1sc(Nc2ccc(Cl)cn2)nc1C`, the Percent Effect came to 10.3%.
In the case of `c1ccc(CCN2CCOC(Cn3cccn3)C2)nc1` (stereo not drawn), the Percent Effect was found to be 11.8%.
For `CC1=Nc2c(c(=O)[nH]n2C(C)C)C(c2ccccc2)S1` (stereo not drawn), the Percent Effect was 28.2%.
Take `CCCS(=O)(=O)N1CCO[C@H]2[C@H](OCc3ccccn3)CC[C@@H]21`: the Percent Effect turned out to be 15.8%.
Consider `Cc1nn(C)c(C)c1C1CCCN1C(=O)CCNc1ncccn1` (stereo not drawn), for which the Percent Effect came out at 18.5%.
In the case of `Cn1c(Cn2ccnc2)nnc1C1CCCN(C2CCCCC2)C1` (stereo not drawn), the Percent Effect was 19.5%.
Take `Cc1cc(N2CCN(C(=O)c3cc(Cl)c[nH]3)CC2)nc(N)n1`: the Percent Effect worked out at 13.6%.
Same read-out and setting: the result for `CCNc1cc2c(nn1)CCN(C(=O)c1ccc(NC3CC3)nc1)C2` reads 9.76%.
The same measure, in the same setting: the result for `Cc1cn2c(n1)CCC(NC(=O)CCn1ccnn1)C2` (stereo not drawn) reads 6.17%.
